Rtt109 HAT inh: C. albicans Rtt109 histone acetyltransferase inhibition; Q5AAJ8; inhibition, % at 34.9 µM; purified Rtt109/Vps75, ThioGlo CoA-SH fluorescence, 4 h; AID 540336; hit rate 0.16% among 330,000;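 active means inhibition of at least 50% in every replicate; inconclusive means best replicate reaches 50% inhibition but some replicates fall short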
SIRT5 block: sirtuin-5 (human) deacylase inhibition | Q9NXA8 | Purified SirT5, succinyl-peptide AMC, trypsin-coupled fluorescence | inhibition, % at 15 µM | hit rate 1.1% among 330,000 | AID 652115; in the data active means inhibition above about 15%; inconclusive means no clear call, values can overlap the other calls
ERp5 inh: inhibitors of human ERp5 | AID 651711 | hit rate 0.05% among 350,000 | inhibition, % at 9.99 µM | Q15084 | ERp5 insulin aggregation, absorbance 650 nm, 90 min;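 active means mean replicate inhibition above about 25%, with every replicate also reaching it, limit read from the data, passing the limit was not always enough; inconclusive means only one of those two criteria met; inactive means neither criterion met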
Target sequence (Q15084 whole entry, looked up): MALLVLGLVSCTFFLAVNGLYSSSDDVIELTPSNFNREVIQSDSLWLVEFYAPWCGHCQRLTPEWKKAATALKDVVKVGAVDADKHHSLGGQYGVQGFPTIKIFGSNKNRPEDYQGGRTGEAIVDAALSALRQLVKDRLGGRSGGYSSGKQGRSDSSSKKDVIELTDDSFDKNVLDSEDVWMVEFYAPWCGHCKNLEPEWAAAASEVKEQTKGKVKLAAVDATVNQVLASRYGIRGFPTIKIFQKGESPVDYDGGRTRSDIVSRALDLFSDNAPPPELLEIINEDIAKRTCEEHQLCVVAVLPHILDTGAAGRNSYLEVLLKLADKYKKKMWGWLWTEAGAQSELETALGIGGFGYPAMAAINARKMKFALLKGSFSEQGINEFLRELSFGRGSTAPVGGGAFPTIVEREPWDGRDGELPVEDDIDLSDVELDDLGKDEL
DENV2 CPE: DENV2-induced cell death inhibition; hit rate 1.7% among 350,000; CPE inhibition, % at 9.99 µM; DENV2-infected cells, cytopathic effect rescue, plate reader; AID 651640; in the data active means CPE inhibition above about 20%, passing the limit was not always enough; inconclusive means no clear call, values can overlap the other calls; tested in BHK-21 cells;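 further: 0% = median of neutral control wells and 100% = median of positive control wells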
PDI inh: blocks human protein disulfide isomerase activity | P07237 | PDI insulin aggregation turbidity, A650, 90 min | inhibition, % at 10 µM | hit rate 0.052% among 350,000 | AID 588391;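 active means mean inhibition across replicates of 30% or more, whatever share of single replicates reach that level; inconclusive means mean inhibition below 30% while every single replicate reaches 30%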
Active calls of the source: *; ? = inconclusive; / = not tested or not shown; ! = a repeat was not active. In the library only some 2.3% were active in any assay of this set; here they are far more common.

SMILES	Rtt109 HAT inh	SIRT5 block	ERp5 inh	DENV2 CPE	PDI inh
O=C(C[C@H]1CC[C@H](NC(=O)Nc2ccc(C(F)(F)F)cc2)[C@H](CO)O1)NCc1cc(F)cc(F)c1	/	0	0	-4	/
CCC(=O)N1[C@H](CO)[C@H](c2ccc(C3=CCCC3)cc2)C12CN(C(=O)COC)C2	/	-2	0	-3	/
CCCC(=O)OC[C@H]1CN(C2CCCC2)S(=O)(=O)c2c(F)cccc2O1	/	6	0	49*	/
CC(=O)Nc1ccc(NC(=O)C2CCN(C(=O)c3ccc([N+](=O)[O-])cc3)CC2)cc1	3	-2	-4	2	-1
CN1c2ccc(-c3ccccc3)cc2[C@H]2[C@H](CCN2C(=O)c2ccccc2)[C@H]1CO	/	/	10	-28	/
Cc1cc(OCc2cc(C(=O)N(C)C(C)c3ccccn3)no2)cc(C)c1Cl (stereo not given)	14	7	0	31*	12
CO[C@H]1CN(C)C(=O)c2ccc(NC(C)=O)cc2OC[C@H](C)NC[C@@H]1C	/	-2	0	10	/
COc1ccc2c3c([nH]c2c1)[C@@H](CO)N(C(=O)c1ccccn1)CC31CN(S(C)(=O)=O)C1	/	2	-2	-8	/
Cn1c(=O)c2cc(S(=O)(=O)NC(C(=O)Nc3cccnc3)c3ccccc3)ccc2n(C)c1=O (stereo not given)	-10	/	1	-8	13
COc1ccc(S(=O)(=O)N(C)C[C@@H]2Oc3ccc(NC(=O)C4CCCCC4)cc3CC(=O)N([C@H](C)CO)C[C@H]2C)cc1	/	3	1	-1	/
Cc1ccc(S(=O)(=O)Nc2ccc3c(c2)C(=O)N([C@@H](C)CO)C[C@H](C)[C@@H](CN(C)C(=O)Nc2cccc4ccccc24)OCCCC[C@H](C)O3)cc1	/	16*	-8	1	/
C[C@@H]1CN([C@H](C)CO)C(=O)c2cc(C#CCN(C)C)cnc2O[C@@H]1CN(C)Cc1ccc(F)cc1	/	0	3	-5	/
COc1ccc(C2c3ccc(O)cc3Oc3ncn4nc(-c5cccnc5)nc4c32)cc1OC (stereo not given)	-5	-3	11	1	41*
CN(c1ccccc1)c1ncnc2c1ncn2C	1	3	17	89*	15
CCCN(C)C[C@@H]1Oc2cc(C#Cc3cccnc3)ccc2S(=O)(=O)N([C@@H](C)CO)C[C@@H]1C	/	15	-2	0	/
COc1ccc(Cl)cc1N(C(=O)c1ccco1)C(C(=O)NC1CCCC1)c1ccco1 (stereo not given)	-11	-2	0	75*	7
COc1ccc(NC(=O)Nc2ccc3c(c2)[C@@H]2C[C@@H](CC(=O)NC4CCCC4)O[C@@H](CO)[C@@H]2O3)cc1	/	-1	7	5	/
COCCn1nnnc1C(c1cc2ccc(OC)cc2[nH]c1=O)N1CCN(C2CCCCC2)CC1 (stereo not given)	-1	/	/	/	-2
CC(C)c1ccc(NC(=O)CNCC(c2ccccc2)N(C)C)cc1 (stereo not given)	-3	17*	3	10	13
COC(=O)[C@@]12CCCN1[C@H](c1ccc(-c3ccc(F)cc3)cc1)[C@H]1C(=O)N(C)C(=O)[C@H]12	8	-3	1	12	0
CCC[C@@H](CN1CCC[C@H]1CN1C(N)=NC[C@@H]1Cc1ccccc1)N1C[C@@H](Cc2ccccc2)N(CCc2ccc(Cl)c(Cl)c2)C1=N	-5	/	4	-6	12
O=C(C1=NN[C@@H]2C(=O)N(c3cccc(C(F)(F)F)c3)C(=O)[C@H]12)c1ccc2ccccc2n1	5	/	/	/	15
CCCNC(=O)N1CC2(CN(C(=O)C3CCCCC3)C2)c2c([nH]c3cc(OC)ccc23)[C@H]1CO	/	-3	9	0	/
CC(=O)Nc1nnc(CCS(=O)(=O)c2ccc(C)c(C)c2)s1	59*	-4	1	7	0
CCC(=O)Nc1ccc2c(c1)OC[C@H](C)N(C(C)=O)C[C@H](C)[C@@H](OC)CN(C)C2=O	/	-6	-2	1	/
SMILES	Rtt109 HAT inh	SIRT5 block	ERp5 inh	DENV2 CPE	PDI inh
C[C@H]1CCCCO[C@H](CN(C)S(=O)(=O)c2cccs2)[C@@H](C)CN([C@@H](C)CO)C(=O)c2cc(NC(=O)c3ccccc3)ccc2O1	/	/	/	36*	/
S=c1nccc(-c2cccs2)[nH]1	-4	15*	-2	2	0
C[C@H](CO)N1C[C@H](C)[C@@H](CN(C)Cc2ccc(C(=O)Nc3ccccc3N)cc2)Oc2ccc(NC(=O)Cc3ccccc3)cc2CC1=O	/	7	4	11	/
O=C(NCc1ccccc1)C1=C[C@@H](C2CC2)C[C@@H](OCc2ccc(CO)cc2)O1	3	6	3	26*!	0
O=C(NCC1CCCO1)c1ccc(S(=O)(=O)Nc2ccccc2F)cc1 (stereo not given)	-1	-4	1	101*	-1
CCOC(=O)C1=C(C)N=c2s/c(=C\c3cccc(OCC(=O)O)c3)c(=O)n2C1c1ccccc1OC (stereo not given)	-3	-1	2	17	-4
COCC(=O)N(C[C@@H]1N[C@@H](CO)[C@@H]1c1ccc(C2=CCCCC2)cc1)C(C)C	/	0	-2	0	/
C[C@H](CO)N1C[C@H](C)[C@H](CN(C)S(=O)(=O)c2ccc(Cl)cc2)OCc2cnnn2CCCC1=O	/	15*!	-1	-8	7
Cc1noc(C)c1S(=O)(=O)N(C)C[C@@H]1Oc2ccc(NC(=O)CCCCCC(=O)Nc3ccccc3N)cc2CC(=O)N([C@@H](C)CO)C[C@@H]1C	/	3	-3	29*	/
O=C(Cc1ccccn1)N1CC(=O)N2[C@H](CO)[C@@H](c3ccc(C#CC4CC4)cc3)[C@@H]2C1	/	-4	2	7	/
O=C(C[C@H]1CC[C@@H](NC(=O)Nc2cc(F)ccc2F)[C@H](CO)O1)NCc1ccncn1	/	0	-7	-6	/
O=C([C@H]1[C@H](CO)[C@H]2Cn3c(cccc3=O)[C@@H]1N2CC1CCCC1)N1CCOCC1	/	2	15	23*	/
O=S(=O)(O)c1cc(O)c(N=Nc2ccc(O)cc2O)c2ccccc12	0	31*	1	1	-3
CSCCC(NC(=O)COc1ccccc1)C(=O)OCCOc1ccc(C)cc1 (stereo not given)	?	1	-15	27*	-13
O=C(NC1CCN(Cc2ccccc2)CC1)c1ccc(CS(=O)c2ccccc2Cl)o1 (stereo not given)	/	/	0	70*	0
O=C(NC1CCCC1)N1CCCCN2[C@H](CO)[C@@H](c3ccc(/C=C/c4ccccc4)cc3)[C@@H]2C1	/	1	-3	-25	/
CO[C@H]1CN(C)C(=O)c2cc(NC(C)=O)ccc2OC[C@H](C)N(S(=O)(=O)c2cn(C)cn2)C[C@H]1C	/	24*	4	-2	/
O=[N+]([O-])c1cccc(S(=O)(=O)Nc2nc3ccccc3nc2Nc2cccc(S(=O)(=O)N3CCCCC3)c2)c1	20	25*	-5	-2	-6
C[C@@H]1CN([C@@H](C)CO)C(=O)c2cc(N(C)C)ccc2O[C@H]1CN(C)C(=O)NC1CCCCC1	/	-9	7	-1	/
